Hits are enriched below; roughly 2.7% of the tested compounds scored in any of these assays.
S2 tox – Viability Counterscreen for Primary qHTS for Inhibitors of ATXN expression | Potency, µM (highest dose often 56.7 µM), most hits filed as cytotoxic | AID 651635, 2014 | S2 cells (HEK-293 line with an ATXN2-luciferase reporter) viability, CellTiter-Fluor protease fluorescence, 24 h | actives 0.49% (n = 400,000); also: nearly all actives have a fitted effect of over 40% in size
HepG2 tox – qHTS for Inhibitors of TGF-b: Cytotox Counterscreen; HepG2 CAGA-GFP viability, ATP luminescence, 18 h; AID 588856, 2011; actives 0.76% (n = 410,000); Potency, µM (highest dose often 46.1 µM), without a hit: top-dose activity change, negative = cytotoxicity, actives largely listed as cytotoxic
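CellTiter-Glo luminescence gave cytotoxicity after 18 hours at 37 degrees C. The cells were HepG2 CAGA-GFP in 1% FBS DMEM, stimulated with 500 pg/mL TGF-beta after compound addition. %Activity was normalised to no-cell wells (complete cell-killing) and DMSO (no toxicity), and curves were fitted and classified.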
12-LOX inh – Primary qHTS assay for inhibitors of human arachidonate 12S-lipoxygenase (ALOX12): Round 2 | actives 1.1% (n = 580,000) | purified 12hLO, xylenol orange hydroperoxide absorbance | Potency, µM (top dose mostly 108 µM), for the others: at the top dose activity change, negative = inhibition, actives largely listed as inhibitors | Polyunsaturated fatty acid lipoxygenase ALOX12 (Homo sapiens), P18054; also: % is scaled to controls: 0 for no effect and ±100 for the full control effect
Target sequence (P18054 whole entry, looked up): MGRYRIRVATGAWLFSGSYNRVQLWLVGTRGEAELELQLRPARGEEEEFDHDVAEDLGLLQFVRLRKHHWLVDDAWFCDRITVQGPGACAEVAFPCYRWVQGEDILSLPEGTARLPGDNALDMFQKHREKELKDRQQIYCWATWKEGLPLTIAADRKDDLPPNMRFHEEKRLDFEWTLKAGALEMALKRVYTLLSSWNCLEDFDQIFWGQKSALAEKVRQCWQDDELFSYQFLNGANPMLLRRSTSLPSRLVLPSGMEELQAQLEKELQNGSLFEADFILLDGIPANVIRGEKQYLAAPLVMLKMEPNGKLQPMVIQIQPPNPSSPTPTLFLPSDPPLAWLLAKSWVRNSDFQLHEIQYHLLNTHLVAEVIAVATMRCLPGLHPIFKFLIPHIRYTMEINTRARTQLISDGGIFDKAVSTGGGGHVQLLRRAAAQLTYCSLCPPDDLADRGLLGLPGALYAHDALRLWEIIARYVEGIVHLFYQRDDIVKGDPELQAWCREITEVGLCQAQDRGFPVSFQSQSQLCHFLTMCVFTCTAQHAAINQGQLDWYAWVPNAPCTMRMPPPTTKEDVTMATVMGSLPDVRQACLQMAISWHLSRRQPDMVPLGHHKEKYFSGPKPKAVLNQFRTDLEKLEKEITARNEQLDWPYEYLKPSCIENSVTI
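Hydroperoxide product was detected by ferrous iron/xylenol orange as the 573 to 405 nm absorbance ratio. Arachidonic acid at 40 uM (final) was turned over for 30 min at room temperature by 150 nM human 12hLO, pH 7.0 Hepes buffer, after 15 min compound preincubation.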
ATXN2 expr inh – Primary qHTS for Inhibitors of ATXN expression; Potency, µM (series often up to 57 µM), without a hit: at the highest dose activity change, negative = inhibition, most hits filed as inhibitors; actives 0.72% (n = 360,000); HEK-293 ATXN2-luciferase reporter, luminescence, 24 h; AID 1745845, 2022; also: % is scaled to controls: 0 for no effect and ±100 for the full control effect; nearly all actives have a fitted effect of over 55% in size
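ATXN2-luciferase reporter cells (luciferase flanked by upstream and downstream ATXN2 gene portions) were treated 24 h at 37 °C with compounds at up to 57 uM. SteadyGlo luminescence gave expression; GF-AFC fluorescence gave viability.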
TGFb SMAD3 inh – qHTS for Inhibitors of TGF-b. HepG2 CAGA-GFP TGF-b/SMAD3 reporter, GFP fluorescence, 18 h; TGF-beta stimulated, 500 pg/mL final. Potency, µM (highest dose often 46.1 µM), without a hit: at the top dose activity, negative = inhibition, hits mostly inhibitors. actives 1.2% (n = 410,000); also: % is scaled to controls: 0 for no effect and ±100 for the full control effect; nearly all actives have a fitted effect of over 65% in size
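Smad-responsive CAGA-GFP expression was quantified in HEPG2 cells exposed to compounds and 500 pg/mL final TGF-beta for 18 h at 37 degrees C; unstimulated wells defined full inhibition.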
Numbers without * were called inactive; i = inactive; ? = inconclusive; . = no result given; ! = repeats disagree; [ ] = dose if it differs, or a comment. Calls follow the shape of the dose curve; as a rule, active = well fitted curve in the direction sought with a large enough effect; inconclusive = small, poorly fitted or top-dose-only effect, or another doubt; inactive = no such curve, though single readings can be large; an effect the other way counts as inactive or inconclusive. Potency is read from the fitted curve at half-maximal effect.

SMILES	S2 tox	HepG2 tox	12-LOX inh	ATXN2 expr inh	TGFb SMAD3 inh
O=c1c2cc(Cl)ccc2ncn1Cc1ncc(-c2ccccc2)o1	.	.	13.3%	.	.
OCCN1CCN(CC(O)COc2ccc(C34CC5CC(CC(C5)C3)C4)cc2)CC1 (centres undefined)	i	15.8µM*	?	-27.2%	?
O=C(NNC(=S)Nc1ccccc1Cl)C1CC1	i	11.3%	-5.4%	0.3%	32.8%
C[C@H](CO)N1C[C@H](C)[C@H](CN(C)Cc2ccc(F)cc2)Oc2ncc(Br)cc2C1=O	.	.	-10.5%	.	.
CC(NC(=O)c1ccnc(N(C)C)c1)c1ccc2c(c1)CCC(=O)N2 (centres undefined)	.	.	1.1%	.	.
Cn1cc(C(=O)NC2CCS(=O)(=O)C2)c2ccccc21 (centres undefined)	.	.	28.9%	.	.
O=C(Nc1ccc2c(c1)OCCCO2)c1ccccc1SCc1cccs1	.	.	15.8µM*	.	.
O=[N+]([O-])c1cccc(-c2noc([C@@H]3Cc4nc[nH]c4CN3CC3CCCCC3)n2)c1	.	.	-8.6%[176 µM]	.	.
CC1C(=O)N(Cc2ncc(-c3ccccc3)o2)C(=O)N1c1ccc(F)cc1 (centres undefined)	.	.	0.1%	.	.
O=[N+]([O-])c1ccc(/C=N/Nc2ccc(S(=O)(=O)Nc3cccc(Cl)c3)cc2[N+](=O)[O-])cc1	.	.	14.2%	.	.
CCOc1ccc(/C=C/C2=CC(C)(C)NC(=S)N2)cc1	i	-26.7%	39.8µM*	?	?
COc1cc(CCc2ccccc2)c(C(=O)O)c(O)c1C/C=C(/C)CCC=C(C)C	i	14.1µM*	?	0.0%	12.6µM*
C=CCSC1=N/C(=C\C=C\c2ccco2)C(=O)S1	i	-18.5%	?	-10.5%	?
Nc1nc(N)c(N=Nc2ccc(S(N)(=O)=O)cc2)c(=O)[nH]1	?	4.6%	39.8µM*	.	11.4%
CCOc1ccc(C(c2c(NC(=O)c3ccccc3)sc(C)c2C)N2CCN(CCO)CC2)cc1 (centres undefined)	?	11.2µM*	?	-8.6%	?
CCSc1nc2ccccc2n1C(=O)/C=C/c1ccc(OC)c(OC)c1	8.91µM*	-51.7%	0.2%	7.94µM*	?
CC(C)C[C@@H](CN1CCC[C@@H]1CN1C(=S)NC[C@@H]1Cc1ccccc1)N1C[C@H](Cc2ccc(O)cc2)N(CC2CCCCCC2)C1=S	14.1µM*	-80.5%	-26.4%	22.4µM*	?
COc1cc(-c2cc(C(=O)Nc3cccc(C(C)=O)c3)c3ccccc3n2)cc(OC)c1OC	i	-7.2%	14.7%	-14.4%	8.0%
Cc1cc(N=Nc2ccccc2C(=O)O)c(C)c(C)c1O	12.6µM*	-4.9%	-6.0%	-4.4%	-0.2%
C=C1[C@@H](O)[C@H](Cc2ccccc2)N(Cc2ccccc2Br)S1(=O)=O	17.8µM*	10µM*	-50.3%	20µM*	?
Oc1ccccc1N=Nc1ccccc1O	0.891µM*	-31.2%	?	.	?
N#Cc1ccc(N2CCC(C(=O)NCCc3cccs3)CC2)nc1	.	.	10.9%	.	.
CCOC(=O)CSc1n[nH]c2nc3c(c(=O)n12)C1(CCCC1)Cc1ccccc1-3	.	.	-19.7%	.	.
COCCn1cc(C(=O)NCCc2ccc(S(N)(=O)=O)cc2)ccc1=O	.	.	8.1%	.	.
Cc1nc(-c2ccccc2)sc1C(=O)Nc1ccc2[nH]c(=O)[nH]c2c1	.	.	-53.1%	.	.
SMILES	S2 tox	HepG2 tox	12-LOX inh	ATXN2 expr inh	TGFb SMAD3 inh
COc1ccc(C(=O)N/N=C/c2ccccn2)cc1OC	i	-33.3%	0.1%	-6.5%	3.5%
COc1cccc(CNC(=O)c2cccc(S(=O)(=O)N3CCN(C)CC3)c2)c1	i	-15.8%	39.8µM*	5.6%	-5.6%
C=C/C(C)=C/CC1C(=C)CCC2C(C)(C(=O)O)CCCC12C (centres undefined)	i	-16.4%	-19.5%	4.0%	-13.7%
CCOc1cccc2[nH]c(C(=O)O)cc12	.	.	-0.4%	.	.
COc1cccc(/C=C(\C#N)c2ccccc2)c1OC(C)C	.	.	10.4%	.	.
CCOc1cc(/C=N/NC(N)=O)cc(Br)c1OCC(=O)Nc1cccc2ccccc12	i	11.2µM*	11.6%	-17.2%	17.0%
CC(C)N1C(=O)[C@@H]2[C@@H](CCN2C(=O)CSCC(=O)O)N(Cc2cccc(F)c2)C1=O	.	.	35.5µM*	.	.
COc1ccc(-c2nc3c4ccccc4ccn3c2CN2CCCCC2)cc1OC	31.6µM*	-25.3%	?	.	?
Cc1cccc(N2CCN(Cc3ccc(Br)o3)CC2)c1C	i	-51.9%	0.562µM*	-29.5%	?
O=C(O)C(Cc1c[nH]c2ccccc12)NS(=O)(=O)c1ccc(Cl)c(C(F)(F)F)c1 (centres undefined)	i	-0.5%	39.8µM*	0.3%	10.0%
NC(=O)C1CN(CC(=O)Nc2ccccc2Cl)c2ccccc2O1 (centres undefined)	.	.	8.9%	.	.
CCOC(=O)C1=C(C)OC(n2cccc2)=C(C#N)C1c1cc(OC)c(OC)c(OC)c1 (centres undefined)	.	.	-0.6%	.	.
Cc1c(C(=O)c2no[n+]([O-])c2C(=O)c2cnn(C)c2C)cnn1C	.	11.2µM*	0.0%	?	7.94µM*
Cc1ccc(-c2ccc(CN3C(CC(C)C)C(=O)N(Cc4cn(CCC5OCCCO5)nn4)CCS3(=O)=O)cc2)cc1 (centres undefined)	.	-56.8%	-14.9%	28.2µM*	?
Cc1ccc(Cc2c(-c3ccc(F)cc3)nc3c(C)cc(Br)cn23)cc1	?	-61.8%	.	-16.6%	12.6µM*
CCc1ccc(N2NC(=O)/C(=C/C=C/c3ccco3)C2=O)cc1	i	-22.4%	28.2µM*	-10.4%	-18.6%
NC(Cc1ccccc1)C(=O)N1CCC2(CC1)CN(C(=O)c1ccc(Cl)cc1)CCO2 (centres undefined)	.	.	9.5%[6.33 µM]	.	.
COCc1ccc(-c2c(-c3ccsc3)sc3ccccc23)cc1	i	-20.3%	-14.1%	1.4%	-1.0%
Clc1ccc2c(NN=C3CCCC3)ccnc2c1	.	.	7.94µM*	.	.
CN1CCN(Cc2ccc(-c3ccc(C(C)(C)C#N)cc3)nc2)CC1	.	.	20µM*	.	.
Cc1oc(-c2cccs2)nc1CC(=O)NC(C)CN1CCOCC1 (centres undefined)	.	.	1.0%	.	.
CC1=NN(c2ccc(C)c(C)c2)C(=O)/C1=C\C=C\c1ccc([N+](=O)[O-])o1	3.16µM*	-72.4%	?	?	10µM*
c1ccc(CCCN2CCN(c3ccccn3)CC2)cc1	i	-27.3%	4.47µM*	209.9%	-13.9%
C#CCOCCOCCOCCNc1nc(N2CCN(C(=O)CCCCCCCCCCNC(=O)[C@H]([C@@H](C)CC)n3cc(CCCCCN)nn3)CC2)nc(N2CCN(C(=O)CCCCCCCCCCNC(=O)[C@H](CCCCN)n3cc(CCCC(=O)O)nn3)CC2)n1	?	-68.4%	.	?	7.08µM*
CC(C)(C)S(=O)N1Cc2cc(C(=O)NCc3ccc(Oc4ccccc4)cc3)nc(-c3cccc(-c4cc5ccccc5o4)c3)c2[C@H]1CCO (some centres undefined)	.	-95.2%	?	?	?
